From PubChem BioAssay
In the library only some 4% were active in any assay of this set; here they are far more common.
RecA splice inh: Mtb RecA intein splicing inhibitors, primary screen, biochemical, fluorescence, HTS; Protein RecA (Mycobacterium tuberculosis (strain ATCC 25618 / H37Rv)), P9WHJ3; cell-free RecA intein splicing; inhibition, % (test concentration not listed); 290,000 tested, 0.75% active; in the data active = inhibition above about 30%
GDH-TPI counter-1: GDH-TPI coupling enzyme inhibitors, primary screen, artefact control for M. tuberculosis FBA inhibitor project, biochemical, absorbance, full deck | GDH-TPI coupled enzyme counterscreen, NADH absorbance | inhibition, % at 4.8 µM | 360,000 tested, 1.2% active | AID 588335, 2011; in the data active = inhibition above about 30%
Rv3671c inh: Rv3671c serine protease inhibitors, primary screen, biochemical, fluorescence polarization, M. tuberculosis H37Rv; P9WHR9; inhibition, % at 5.96 µM; 320,000 tested, 0.048% active; AID 2606, 2010; in the data active = inhibition above about 38%;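 also: extracellular domain of Rv3671c used as enzyme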
FBA Mtb inh: Mtb FBA enzyme inhibitors, primary screen, biochemical, fluorescence, strain H37Rv; 360,000 tested, 2.3% active; inhibition, % at 1 µM; AID 588726, 2011; purified M. tuberculosis FBA, fluorescence read-out; Fructose-bisphosphate aldolase (Mycobacterium tuberculosis (strain ATCC 25618 / H37Rv)), …
UGM FP inh: M. tuberculosis UGM enzyme inhibitors, primary screen, biochemical, fluorescence polarization, single point. UDP-galactopyranose mutase (Mycobacterium tuberculosis (strain ATCC 25618 / H37Rv)), …. purified UGM, fluorescence polarization probe displacement. inhibition, % at 10 µM. 320,000 tested, 0.06% active. AID 504406, 2011; in the data active = inhibition above about 10%, passing the limit was not always enough
Target sequence (P9WIQ1 whole entry, looked up): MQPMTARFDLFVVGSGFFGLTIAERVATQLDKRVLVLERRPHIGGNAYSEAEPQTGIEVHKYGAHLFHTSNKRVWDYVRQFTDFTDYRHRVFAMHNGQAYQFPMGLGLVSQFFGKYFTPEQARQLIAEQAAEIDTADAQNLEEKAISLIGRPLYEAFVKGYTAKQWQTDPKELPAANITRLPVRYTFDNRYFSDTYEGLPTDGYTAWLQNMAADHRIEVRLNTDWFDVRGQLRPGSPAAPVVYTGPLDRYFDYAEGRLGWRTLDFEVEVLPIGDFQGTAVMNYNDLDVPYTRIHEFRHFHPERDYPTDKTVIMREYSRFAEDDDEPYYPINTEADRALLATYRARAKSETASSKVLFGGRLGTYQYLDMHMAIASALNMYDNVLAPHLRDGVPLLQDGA
Mtb betalactam: beta-lactam sensitization of Mtb H37Rv, H37Rv | AID 434955, 2010 | inhibition, % at 25 µM | 330,000 tested, 0.27% active | M. tuberculosis H37Rv growth with meropenem, percent inhibition; call rule not given here;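 also: growth measured after seven days incubation then overnight dye step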
Mtb FBA inh conf: M. tuberculosis aldolase blockers, biochemical, fluorescence, strain H37Rv, confirmation. purified M. tuberculosis FBA, fluorescence read-out. shares compounds with FBA Mtb inh. AID 651616, 2012. inhibition, % at 1 µM. 5,600 tested, 78% active
GDH-TPI counter-2: GDH-TPI coupling enzyme inhibitors, artefact control for M. tuberculosis FBA inhibitor project, biochemical, fluorescence, high throughput. 5,600 tested, 81% active. inhibition, % at 1 µM. GDH-TPI coupled enzyme counterscreen. shares compounds with FBA Mtb inh; in the data active = inhibition above about 10%
Hits are given with their value. Rule as the data show it, unless noted: active = inhibition above about 27%; inactive = the rest.

What do the screens show for `COc1ccc(NC(C)(C)c2nnnn2-c2c(C)cccc2C)cc1`?
RecA splice inh: inactive; GDH-TPI counter-1: inactive; Rv3671c inh: inactive; FBA Mtb inh: inactive; UGM FP inh: inactive; Mtb betalactam: inactive

What do the screens show for `N#Cc1cnn2c3c(cnc12)C(=O)N1CCc2ccccc2C1C3` (configuration not stated)?
RecA splice inh: inactive; GDH-TPI counter-1: inactive; Rv3671c inh: inactive; FBA Mtb inh: 27; UGM FP inh: inactive; Mtb betalactam: inactive; Mtb FBA inh conf: 87; GDH-TPI counter-2: 64

How did N=c1c(C(=O)NC2CCCCC2)cc2c(=O)n3ccccc3nc2n1CCc1ccccc1 do in these assays?
RecA splice inh: inactive; GDH-TPI counter-1: inactive; Rv3671c inh: inactive; FBA Mtb inh: 47; UGM FP inh: inactive; Mtb betalactam: inactive; Mtb FBA inh conf: inactive; GDH-TPI counter-2: inactive

How did CCCNC(=O)N1CCN(c2nc(C(C)C)c3c(c2C#N)CC(C)(C)OC3)CC1 do in these assays?
RecA splice inh: inactive; GDH-TPI counter-1: inactive; Rv3671c inh: inactive; FBA Mtb inh: inactive; UGM FP inh: inactive; Mtb betalactam: inactive

How did CC1(C)CC(Cc2cccc(C(F)(F)F)c2)N(C(=O)OC(C)(C)C)C1 (configuration not stated) do in these assays?
GDH-TPI counter-1: inactive; FBA Mtb inh: inactive

Results for CC(OC(=O)c1cc(S(=O)(=O)N2CCOCC2)ccc1F)C(=O)NC1CCCCC1C (configuration not stated) ?
RecA splice inh: inactive; GDH-TPI counter-1: inactive; Rv3671c inh: inactive; FBA Mtb inh: 30.1; UGM FP inh: inactive; Mtb betalactam: inactive; Mtb FBA inh conf: 35.1; GDH-TPI counter-2: 26.8

How did CCc1ccc(NC(=O)C2CCCN2S(=O)(=O)c2ccc3c(c2)C(C)(C)C(=O)N3C)cc1 (configuration not stated) do in these assays?
RecA splice inh: inactive; GDH-TPI counter-1: inactive; Rv3671c inh: inactive; FBA Mtb inh: inactive; UGM FP inh: inactive; Mtb betalactam: inconclusive

Results for O=C(O)c1ccc(-c2nc3ccccc3s2)o1 ?
RecA splice inh: inactive; GDH-TPI counter-1: 42.0; Rv3671c inh: inactive; FBA Mtb inh: 43.8; UGM FP inh: inactive; Mtb betalactam: inactive; Mtb FBA inh conf: 35.0; GDH-TPI counter-2: 29.4

Results for COc1ccccc1/C=C/c1nc(S(=O)(=O)c2ccccc2)c(N(C)C)o1 ?
RecA splice inh: inactive; GDH-TPI counter-1: inactive; Rv3671c inh: inactive; FBA Mtb inh: inactive; UGM FP inh: inactive; Mtb betalactam: inactive

What do the screens show for `CC(=O)Nc1ccc(S(=O)(=O)Nc2nc3ccccc3nc2Nc2cccc(O)c2)cc1`?
RecA splice inh: inactive; GDH-TPI counter-1: inactive; Rv3671c inh: inactive; FBA Mtb inh: 75; UGM FP inh: inactive; Mtb betalactam: inactive; Mtb FBA inh conf: 72; GDH-TPI counter-2: 58

What do the screens show for `COC(=O)[C@H](Cc1ccccc1)NC(=O)NC(C)CCc1ccccc1` (some centres not stated)?
RecA splice inh: inactive; GDH-TPI counter-1: inactive; Rv3671c inh: inactive; FBA Mtb inh: 77; UGM FP inh: inactive; Mtb betalactam: inactive; Mtb FBA inh conf: active; GDH-TPI counter-2: active

How did CC(C)OC(=O)c1cc2c(ccn2C)n1CC(=O)N1CCC(Cc2ccccc2)CC1 do in these assays?
RecA splice inh: inactive; GDH-TPI counter-1: inactive; Rv3671c inh: inactive; FBA Mtb inh: inactive; UGM FP inh: inactive; Mtb betalactam: inactive

Results for O=C1NC(c2ccccc2O)Nc2ccccc21 (configuration not stated) ?
RecA splice inh: inactive; GDH-TPI counter-1: inactive; Rv3671c inh: inactive; FBA Mtb inh: 33; UGM FP inh: inactive; Mtb betalactam: inactive; Mtb FBA inh conf: inactive; GDH-TPI counter-2: 11

Results for CCOCCCNC(=O)C(NC(=O)CNC(C)=O)c1ccc(Cl)cc1 (configuration not stated) ?
RecA splice inh: inactive; GDH-TPI counter-1: inactive; Rv3671c inh: inactive; FBA Mtb inh: inactive; UGM FP inh: inactive; Mtb betalactam: inactive

What do the screens show for `CC1C(c2ccccc2)OCCN1C(=S)NC(=O)c1ccccc1` (configuration not stated)?
GDH-TPI counter-1: inactive; FBA Mtb inh: inactive

What do the screens show for `O=C(NC(=S)Nc1cccc2ncccc12)c1ccco1`?
RecA splice inh: inactive; GDH-TPI counter-1: inactive; Rv3671c inh: inactive; FBA Mtb inh: inactive; UGM FP inh: inactive; Mtb betalactam: inactive

Results for COc1cccc(CN(C)S(=O)(=O)c2ccccc2Br)c1 ?
GDH-TPI counter-1: inactive; FBA Mtb inh: inactive

What do the screens show for `CNC(=S)N/N=C/c1ccc(N(C)C)cc1`?
RecA splice inh: inactive; GDH-TPI counter-1: 40.2; Rv3671c inh: inactive; FBA Mtb inh: 41.6; UGM FP inh: inactive; Mtb betalactam: inactive; Mtb FBA inh conf: active; GDH-TPI counter-2: active

What do the screens show for `Cn1cc(C=C2C(=O)NC(=O)NC2=O)c2ccccc21`?
RecA splice inh: inactive; GDH-TPI counter-1: inactive; Rv3671c inh: inactive; FBA Mtb inh: inactive; UGM FP inh: inactive; Mtb betalactam: inactive

How did CCOC(=O)CC(=O)CSc1nc2c(cc1C#N)CCC2 do in these assays?
RecA splice inh: inactive; GDH-TPI counter-1: inactive; Rv3671c inh: inactive; FBA Mtb inh: 31.3; UGM FP inh: inactive; Mtb betalactam: inactive; Mtb FBA inh conf: 80.1; GDH-TPI counter-2: 64.9

How did COc1ccc(OC)c(/C=C/C(=O)N(C)CC(=O)Nc2cc(C)ccc2C)c1 do in these assays?
RecA splice inh: inactive; GDH-TPI counter-1: inactive; Rv3671c inh: inactive; FBA Mtb inh: 29; UGM FP inh: inactive; Mtb betalactam: inactive; Mtb FBA inh conf: 34; GDH-TPI counter-2: 29

How did CCCn1c(N)c(N(CCOC)C(=O)CSc2c(Cl)cccc2Cl)c(=O)[nH]c1=O do in these assays?
GDH-TPI counter-1: inactive; Rv3671c inh: inactive; FBA Mtb inh: inactive; UGM FP inh: inactive; Mtb betalactam: inactive
